Each structure is given as a SMILES string.

This experiment in a line: RPMI8226 myeloma cell viability, profiling panel, resazurin fluorescence, basal, 24 h, PK04 Diversity Set (AID 1180).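 Also: RPMI8826 multiple myeloma cell line at 5000 cells per well; test concentration not given here.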 To be noted: higher = more signal.
With `Cc1ccc(S[C@]2(C(=O)NC(C)C)CC(=O)N(C(C)C)[C@@H]2c2ccc(CO)cc2I)cc1`, the z-score was -1.72.

As to `C=C(/C(=C/C[C@@H](OC(C)=O)c1ccc(CO)o1)c1cc(C(=O)OC)ccc1OC)C(C)C`, the z-score was -0.0967.

Compound `COc1ccc(CCNC(=O)[C@@]2(Cc3ccccc3I)c3ccccc3C(=O)N(Cc3ccccc3Cl)[C@H]2c2ccc(CO)cc2)cc1` returned a z-score of -0.978.

On to `COCCCNC(=O)[C@@]1(Sc2ccc(C)cc2)CC(=O)N(Cc2ccccc2Cl)[C@@H]1c1ccc(CO)cc1I`, for which the z-score is -2.38.

As for `COc1cc(C(O)C2C=CC3C(=O)N(Cc4ccccc4)C(=O)C3N2n2cnnc2)cc(OC)c1OC` (stereo unspecified), the z-score is 0.0011.

For `[N-]=[N+]=Nc1ccccc1C[C@]1(C(=O)NCc2ccccc2)COC(c2ccc(OCCCO)cc2)=N1`, the z-score was -4.83.

Consider `Cc1ccc(S[C@]2(C(=O)NCc3ccccc3)CC(=O)N(Cc3cc(C(F)(F)F)cc(C(F)(F)F)c3)[C@@H]2c2ccc(CO)cc2I)cc1`, for which the z-score was -1.17.

In the case of `COc1cc2c(cc1OC)CN(C(=O)[C@@H]1[C@H]3C(=O)O[C@H](c4ccccc4)[C@H](c4ccccc4)N3[C@H](c3ccc(O)cc3)[C@@]13C(=O)Nc1ccc(C#CCCO)cc13)CC2`, the z-score was -0.657.

Consider `Cc1ccccc1C(O)C1C=CC2C(=O)NC(=O)C2N1Nc1ccc(Cl)cc1Cl` (stereo unspecified), for which the z-score is -1.25.

For `C=CCC(OC(C)=O)[C@@H]1[C@@H](N(Cc2ccc(-c3cccc(C(F)(F)F)c3)o2)C(=O)c2ccc(C)cc2)c2cc(OCCCO)ccc2N1C(=O)Cc1ccc(OC)cc1` (stereo partly specified), the z-score is 1.11.

`COc1ccc([Si](C)(C)[C@@H]2[C@@H](CC(=O)N3Cc4ccccc4C[C@H]3CO)O[C@]3(C(=O)N(Cc4ccc(N5CCC5=O)cc4)c4ccccc43)[C@H]2C)cc1`: the z-score is -0.536.

In the case of `Cc1ccc(S[C@]2(C(=O)NC(C)C)CC(=O)N(Cc3ccccc3Cl)[C@@H]2c2ccc(CO)cc2)cc1`, the z-score amounted to 0.351.

As for `CCOC(=O)C[C@H]1[C@H](OC(=O)c2ccc(-c3ccccc3)cc2)[C@@H](NC(=O)CC(C)C)c2cc(OCCCO)ccc2N1C(=O)c1ccccc1`, the z-score is -0.157.

For `C=C(C(=O)CC[C@H](OC(=O)c1ccccc1-c1ccccc1C(=O)O)c1ccccc1OCCO)C(C)C`, the z-score was -0.268.

`COCCOC(=O)N1C(=O)[C@@]2(c3cc(C#CC4=CCCCC4)ccc31)[C@H](c1ccc(O)cc1)N1[C@H](c3ccccc3)[C@H](c3ccccc3)OC(=O)[C@H]1[C@@H]2C(=O)NC[C@H](O)c1ccccc1`: the z-score was -2.55.

`NC(=O)[C@H]1[C@@H]2C(=O)O[C@@H](c3ccccc3)[C@@H](c3ccccc3)N2[C@@H](c2ccc(O)cc2)[C@]12C(=O)Nc1ccc(C#CC3=CCCCC3)cc12` returned a z-score of -4.76.

Regarding `CC1CC/C=C\[C@H]2OC34C=CCN(C(C)(C)C)C(=O)[C@H]3N(C(CO)C(C)C)C(=O)[C@@H]4C2C(=O)O1` (stereo partly specified), the z-score was -0.375.

Compound `O=C(NCCN1CCOCC1)[C@@H]1c2ccccc2C(=O)N(Cc2ccccc2)[C@H]1c1ccc(CO)cc1` returned a z-score of 0.822.

In turn, `CC(C)CCC[C@@H](C)[C@H]1CC[C@@]2(C)C3=C(CC[C@]12C)[C@@]1(C)CC[C@H](OC(=O)c2ccccc2)C(C)(C)C1CC3` (stereo partly specified) registered a z-score of 0.56.

Take `C[C@]1(C(=O)O)c2ccccc2C(=O)N(Cc2ccc(OC(F)(F)F)cc2)[C@H]1c1ccc(CO)cc1`: the z-score came to 0.441.

The compound `C=CCNC(=O)[C@H]1[C@@H]2C(=O)O[C@@H](c3ccccc3)[C@@H](c3ccccc3)N2[C@@H](c2ccc(O)cc2)[C@]12C(=O)N(C(=O)OCCOC)c1ccc(C#CCC(C(=O)OC)C(=O)OC)cc12` came in with a z-score of -4.72.

`CCCNC(=O)[C@@]1(Sc2ccc(C)cc2)CC(=O)N(C(C)C)[C@@H]1c1ccc(CO)cc1I` returned a z-score of -2.53.

Turning to `COc1ccc([Si](C)(C)[C@H]2[C@H](CCO)O[C@@]3(C(=O)N(Cc4ccccc4)c4ccc(N5CCOC5=O)cc43)[C@@H]2C)cc1`, the z-score was -2.64.

Regarding `C=CC1c2cc(O)c(OC)cc2CCN1Cc1ccc([N+](=O)[O-])o1` (stereo unspecified), the z-score stood at 0.685.

As to `CCCCC(=O)N(CCN1CCOCC1)[C@@H]1CC(C(=O)NCCO)=C[C@H](Oc2c(I)cc(CO)cc2OC)[C@H]1O`, the z-score was found to be 0.29.

For the compound `C=C[C@@H](C)[C@@H](OC(=O)Nc1ccc(SC)cc1)c1ccc(OCCO)cc1`, the z-score was found to be 0.0167.

`CC(C)C[C@@H]1NC(=O)CNC(=O)[C@@]23C(=O)N[C@@H](Cc4ccccc4)C2[C@H](C)[C@@]2(C)O[C@H]2C3/C=C/C/C=C\CNC1=O` (stereo partly specified) yielded a z-score of 0.663.

In turn, `Cc1c(NC(=O)/C(C#N)=C/c2ccccc2Cl)c(=O)n(-c2ccccc2)n1C` returned a z-score of 0.0753.

The compound `COCCCNC(=O)[C@@]1(c2ccc([N+](=O)[O-])cc2)CC(=O)N(C(C)C)[C@@H]1c1ccc(CO)cc1` gave a z-score of 1.24.

`C=CCC(OC(C)=O)[C@@H]1[C@@H](N(Cc2cccc3ccccc23)C(=O)c2cccc3ccccc23)c2cc(OCCCO)ccc2N1C(=O)c1ccc2ccccc2c1` (stereo partly specified) returned a z-score of -0.0722.

Compound `CC(C)C[C@@H]1NC(=O)[C@H]2C[C@@H](C(=O)NCCCCCN)[C@@H](c3cccc(OCCO)c3)N2C1=O` returned a z-score of 0.138.

The compound `COC(=O)[C@@]1(Cc2ccccc2)[C@H]2c3cc(C(=O)N4CCCC4)n(CCSCCO)c3C[C@H]2CN1C(=O)c1ccccc1` had a z-score of -1.68.

In turn, `CCOC(=O)C1=C[C@@H](C(C)(C)C)N(S(=O)(=O)c2ccc(C)cc2)[C@H]1c1ccccc1` registered a z-score of -1.11.

Compound `C=CCN1C(=O)[C@]2(O[C@H](CCO)[C@@H]([Si](C)(C)c3ccc(OC)cc3)[C@@H]2C)c2cc(NC(=O)c3ccc(OC)cc3)ccc21` gave a z-score of -6.22.

Compound `COCCOC(=O)N1C(=O)[C@@]2(c3cc(C#Cc4ccc(OC)cc4)ccc31)[C@H](C(=O)NC[C@H](O)c1ccccc1)[C@H]1C(=O)O[C@H](c3ccccc3)[C@H](c3ccccc3)N1[C@@H]2c1ccc(OCCO)cc1` returned a z-score of -0.285.

For the compound `CCc1cccc(NC(=O)O[C@H]2[C@H](OC(=O)Nc3ccccc3)[C@H](OC(=O)Nc3ccccc3)[C@@H](OC)O[C@@H]2CO)c1`, the z-score was -6.11.

Values taken from PubChem BioAssay.
